Experimental findings from PubChem BioAssay (NCATS) are described below.

Inconclusive results are not listed. Activity calls are given as the source filed them. Unless noted, the call rests on the fitted dose curve; in most records, active means well fitted curve in the direction sought with a large enough effect; inconclusive means small, poorly fitted or top-dose-only effect, or another doubt; inactive means no such curve, though single readings can be large; an effect the other way counts as inactive or inconclusive. A value given as a limit tells only on which side of the number the result lay.

In test [1] the target is Lysosomal acid glucosylceramidase (Homo sapiens) (UniProt P04062). Description: Glucocerebrosidase-p2 (AID 348; in the data active means potency below about 10 µM; further: potency means the concentration at half of the fitted maximal effect). To be noted: purified GBA, blue fluorogenic substrate, 40 min. In short, it runs like this:
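Normal human glucocerebrosidase (0.2 nM) with blue fluorogenic substrate (80 uM final) in citrate/phosphate pH 5.9 with 10mM sodium taurocholate, 0.01% tween-20; 40 min RT, NaOH/glycine stop; fluorescence Ex 365/Em 440; AC50 from a titration from 0.6 nM upwards.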

A short description of test [2]: AP1 Signaling Pathway (AID 357; active means well fitted curve in either direction with a large enough effect, not every such curve was filed as active;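 further: ME-180 reporter cells stimulated with EGF at its EC50 level; on the % scale 0 is the no-effect control and ±100 the full control effect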). To be noted: ME-180 AP-1-bla reporter, EGF-induced, beta-lactamase ratio, 5 h; at 7.69 µM (top of the series) unless noted. The gist of the method:
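Modulation of EGF-driven AP-1 transcription was assessed with a beta-lactamase reporter in ME-180 cells. Compound and EC50 EGF were co-incubated 5 hours at 37 °C before 2.5-hour CCF4 loading at room temperature and dual-emission reading.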

Test [3] is described as follows: NFAT Signaling Pathway (AID 444; active means well fitted curve in either direction with a large enough effect, not every such curve was filed as active;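 further: carbachol stimulus at about its EC50 of 1 µM final; on the % scale 0 is the no-effect control and ±100 the full control effect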). To be noted: Jurkat NFAT-bla M1, carbachol, beta-lactamase ratio, 5 h; at 7.69 µM (top of the series) unless noted. In short, it runs like this: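 Jurkat cells with NFAT-driven β-lactamase reporter and co-expressed M1 receptor, stimulated with carbachol (final 1 uM, ~EC50), compound titration, 5 h at 37 °C. CCF4 loaded 1 h at RT; 460/530 nm ratio gave %activity and AC50.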

Test [4] in a line: Stat Signaling Pathway (AID 446; active means well fitted curve in either direction with a large enough effect, not every such curve was filed as active;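 further: ME-180 cervical cancer cells given 40 pM IL-6 alongside compound; SIE-controlled beta-lactamase reporter measured as 460/530 nm FRET emission ratio; on the % scale 0 is the no-effect control and ±100 the full control effect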). To be noted: ME-180 (cervical carcinoma) SIE beta-lactamase reporter, IL-6 stimulated, 5 h; at 7.69 µM (top of the series) unless noted. In short, it runs like this: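 Compound effects on IL-6-induced STAT reporter activity were measured in ME-180 cells. After overnight culture, cells were co-treated with 40 pM IL-6 for 5 hrs before beta-lactamase substrate loading at room temperature.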

Test [5] concerns the target Glucocorticoid receptor (Homo sapiens) (UniProt P04150). Description: GR-GFP Redistribution (AID 450;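 active means compounds whose dose series gives a full or clear partial fitted curve of increased nuclear translocation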; further: potency means the concentration at half of the fitted maximal effect). To be noted: U2OS GR-GFP nuclear translocation, laser cytometry, 2 h.
The target is the same in test [6]. Description: GR-EFC Redistribution (AID 451; calls by dose curve; further: potency means the concentration at half of the fitted maximal effect). To be noted: CHO-K1 GR-EFC translocation, beta-gal luminescence, 2 h. The gist of the method:
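CHO-K1 cells expressing nuclear EA and GR-ED fragments of b-gal; compounds titrated up to 46 uM final, 2 h at 37 C. GR nuclear translocation read as complemented b-gal luminescence after 1 h RT detection.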

The target in test [7] is Mitogen-activated protein kinase 10 (Mus musculus) (UniProt Q61831). Description: JNK3 AlphaScreen Assay (AID 530; active means well fitted curve in either direction with a large enough effect, not every such curve was filed as active;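 further: kinase came from lysate of stimulated human HepG2 cells; signal reports phosphorylation of biotinylated GST-cJun 1-79 at Ser73 with 10 µM ATP; on the % scale 0 is the no-effect control and ±100 the full control effect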). In short, it runs like this: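 Activity was read by AlphaScreen after JNK3-containing HepG2 lysate (cytokine pre-activated) phosphorylated biotinylated GST-cJun with 10 uM ATP at room temperature. Phospho-Ser73 cJun antibody with Protein-A acceptor beads provided detection.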

In test [8] the target is 3',5'-cyclic-AMP phosphodiesterase 4B (Homo sapiens) (UniProt Q07343). As to the kind of experiment: qHTS Assay for Inhibitors of PDE-IV (AID 607; active means well fitted activation curve with a large enough effect in the main read-out, with a control signal flat, not every such curve was filed as active; further: % of control where 0% means no effect). The gist of the method:
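ACTOne HEK293 cells carry a modified cAMP-gated CNG channel and express endogenous PDE4; plated 1000 cells/well, compounds up to 22.9 uM final. Membrane-potential dye fluorescence (ex 535/em 590) was read; parental cells received 10 uM forskolin + 100 uM RO 20-1724.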
For orientation: In qHTS, concentration-response curves come from the screen itself.

Test [9] can be described thus: qHTS Assay for Lipid Storage Modulators (AID 1519; calls by dose curve). To be noted: Drosophila S3 cells, BODIPY lipid droplet/cell ratio, laser cytometry, cells loaded with oleic acid; for activity change, negative = inhibition: at 57.5 µM (top of the series). In short, it runs like this: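 Cells seeded at 5,000 per well were treated with compounds over a concentration series and loaded with oleic acid (400 uM, as added). Lipid droplet fluorescence (488 nm excitation, 500-530 nm channel) was read by laser-scanning cytometry and normalized to 20 uM Triacsin C.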

The target of test [10] is Dual specificity protein kinase CLK4 (Homo sapiens) (UniProt Q9HAZ1). As to the kind of experiment: qHTS Assay for Inhibitors of CDC-like Kinase 4 (Kinase-Glo Assay) (AID 1770). Further: nearly all actives have a fitted effect of over 65% in size. Further: potency means the concentration at half of the fitted maximal effect. In short, it runs like this: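 Inhibition was judged from remaining ATP, measured by Ultra-Glo luciferase bioluminescence after Clk4 (25 nM) had acted on RS peptide at 1 uM ATP for 4.5 hours, room temperature.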

Test [11] shares this target. Description: qHTS Assay for Inhibitors of CDC-like Kinase 4 (ADP-Glo Assay) (AID 1771). Further: on the % scale 0 is the no-effect control and ±100 the full control effect; nearly all actives have a fitted effect of over 70% in size. In short, it runs like this:
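Compounds are pin-transferred onto substrate mix (100 uM RS peptide, 1 uM ATP), then 25 nM Clk4 is added. After 1 hr at room temperature, ADP-Glo reagent runs 45 min, detection reagent 30 min, then luminescence is read.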

Test [12] has as its target Ubiquitin carboxyl-terminal hydrolase 1 (Homo sapiens) (UniProt O94782). Description: Inhibitors of USP1/UAF1: Pilot qHTS (AID 504865). Further: nearly all actives have a fitted effect of over 35% in size. Further: potency means the concentration at half of the fitted maximal effect. In short, it runs like this:
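Kinetic fluorescence assay: 1nM USP1/UAF1, 15 min compound preincubation, then 150nM Ub-Rho; 480/540 nm.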

A short description of test [13]: Primary qHTS for small molecule stabilizers of the endoplasmic reticulum resident proteome: Secreted ER Calcium Modulated Protein (SERCaMP) assay (AID 1508630). Further: on the % scale 0 is the no-effect control and ±100 the full control effect. The gist of the method:
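The SH-SY5Y reporter protocol was run at 3 concentrations up to 38.3 uM (primary) or 11 concentrations (follow-up): 16 h compound, 100 nM thapsigargin for 4 h, then extracellular luciferase luminescence.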

For test [14], the target named is Rap guanine nucleotide exchange factor 3 (Homo sapiens) (UniProt O95398). As to the kind of experiment: Confirmatory qHTS for antagonist of cAMP-regulated guanine nucleotide exchange factor 3 (EPAC1) (AID 1645880).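 Further: plate controls were DMSO only for no effect and full effect of the ATA control for full effect; nearly all actives have a fitted effect of over 55% in size.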 In short, it runs like this:
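Released BODIPY-GDP fluoresces less than Rap1-bound BODIPY-GDP; the signal is followed at 480/540 nm at 5-min intervals over 30 min, after 5 min at room temperature. Reactions contain 100 nM EPAC1, 250 nM RAP1B-BODIPY-GDP and 50 uM GDP; results are normalized to ATA and DMSO.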

The target in test [15] is Rap guanine nucleotide exchange factor 4 (Homo sapiens) (UniProt Q8WZA2). As to the kind of experiment: Confirmatory qHTS for antagonist of cAMP-regulated guanine nucleotide exchange factor 4 (EPAC2) (AID 1645885). Further: on the % scale 0 is the no-effect control and ±100 the full control effect; nearly all actives have a fitted effect of over 25% in size.
For test [16], the target named is Cytochrome P450 3A4 (Homo sapiens) (UniProt P08684). Description: qHTS Assay for Activators of Cytochrome P450 3A4 (AID 885). Further: nearly all actives have a fitted effect of over 65% in size. In short, it runs like this: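 CYP3A4 activity: Luciferin-PPXE O-dealkylation, 25uM substrate, 200mM KPO4, RT throughout. Read-out is luciferase luminescence; higher values reflect activation.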
For test [17], the target named is Rap guanine nucleotide exchange factor 3 (Homo sapiens) (UniProt O95398). Description: Confirmatory qHTS for agonist of cAMP-regulated guanine nucleotide exchange factor 3 (EPAC1) (AID 1645881).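 Further: EPAC1 catalysed release of BODIPY-GDP from Rap1B seen as fluorescence loss; 100% = effect of cAMP agonist control; nearly all actives have a fitted effect of over 75% in size.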
In test [18] the target is Cytochrome P450 1A2 (Homo sapiens) (UniProt P05177). As to the kind of experiment: p450-cyp1a2 (AID 410; calls by dose curve; further: potency means the concentration at half of the fitted maximal effect). The gist of the method: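 O-Demethylation of luciferin 6' methyl ether by human CYP1A2 is monitored as luciferase luminescence. Substrate sits at Km (100uM); enzyme is 20nM. Values are scaled to 57 uM furafylline as maximal inhibition.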
Test [19] has as its target Dual specificity protein kinase CLK4 (Homo sapiens) (UniProt Q9HAZ1). Description: qHTS Assay for Inhibitors of CDC-like Kinase 4 (ADP-FP Assay) (AID 1795).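 Further: recombinant human CLK4 phosphorylating RS repeat peptide at 1 µM ATP; on the % scale 0 is the no-effect control and ±100 the full control effect; nearly all actives have a fitted effect of over 60% in size.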 The gist of the method: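 Inhibition of ADP formation by 6.25 nM Clk4 is measured using 1 uM ATP and 100 uM RS repeat peptide over one hour. Produced ADP displaces a fluorescent tracer from antibody, lowering polarization.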

Setting [20] is: measured here: cell count channel max response.
Where [21] appears, read: measured here: lipid channel max response.

Lysosomal acid glucosylceramidase (Homo sapiens), sequence (P04062 whole entry, looked up): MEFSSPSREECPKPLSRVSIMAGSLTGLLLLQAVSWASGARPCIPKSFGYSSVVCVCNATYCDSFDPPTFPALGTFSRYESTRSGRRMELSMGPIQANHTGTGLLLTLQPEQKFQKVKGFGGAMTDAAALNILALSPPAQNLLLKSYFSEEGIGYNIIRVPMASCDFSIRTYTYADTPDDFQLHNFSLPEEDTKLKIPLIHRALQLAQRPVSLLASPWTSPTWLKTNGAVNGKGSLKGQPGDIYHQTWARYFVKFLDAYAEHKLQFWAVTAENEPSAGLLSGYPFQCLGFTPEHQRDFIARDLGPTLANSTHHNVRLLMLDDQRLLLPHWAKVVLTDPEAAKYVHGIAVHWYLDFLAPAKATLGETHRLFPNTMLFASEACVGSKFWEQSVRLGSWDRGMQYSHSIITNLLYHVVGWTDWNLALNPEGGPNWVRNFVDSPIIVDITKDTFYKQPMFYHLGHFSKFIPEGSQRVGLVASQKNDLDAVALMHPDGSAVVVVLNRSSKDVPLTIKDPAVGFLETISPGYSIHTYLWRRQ
Cytochrome P450 1A2 (Homo sapiens), sequence (P05177 whole entry, looked up): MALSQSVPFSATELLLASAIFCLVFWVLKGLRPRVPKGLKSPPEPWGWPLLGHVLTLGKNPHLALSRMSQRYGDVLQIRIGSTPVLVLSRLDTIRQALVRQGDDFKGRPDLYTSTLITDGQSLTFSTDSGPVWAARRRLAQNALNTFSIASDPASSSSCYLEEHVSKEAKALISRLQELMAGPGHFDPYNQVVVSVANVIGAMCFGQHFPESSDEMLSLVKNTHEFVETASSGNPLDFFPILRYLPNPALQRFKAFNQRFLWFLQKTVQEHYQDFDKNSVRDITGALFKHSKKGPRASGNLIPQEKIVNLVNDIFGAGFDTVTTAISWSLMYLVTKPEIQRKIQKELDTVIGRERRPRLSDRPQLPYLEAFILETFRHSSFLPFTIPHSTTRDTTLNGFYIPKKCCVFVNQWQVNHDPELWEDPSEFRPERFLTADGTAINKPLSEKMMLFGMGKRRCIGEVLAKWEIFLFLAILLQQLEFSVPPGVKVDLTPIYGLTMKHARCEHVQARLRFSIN
Ubiquitin carboxyl-terminal hydrolase 1 (Homo sapiens), sequence (O94782 whole entry, looked up): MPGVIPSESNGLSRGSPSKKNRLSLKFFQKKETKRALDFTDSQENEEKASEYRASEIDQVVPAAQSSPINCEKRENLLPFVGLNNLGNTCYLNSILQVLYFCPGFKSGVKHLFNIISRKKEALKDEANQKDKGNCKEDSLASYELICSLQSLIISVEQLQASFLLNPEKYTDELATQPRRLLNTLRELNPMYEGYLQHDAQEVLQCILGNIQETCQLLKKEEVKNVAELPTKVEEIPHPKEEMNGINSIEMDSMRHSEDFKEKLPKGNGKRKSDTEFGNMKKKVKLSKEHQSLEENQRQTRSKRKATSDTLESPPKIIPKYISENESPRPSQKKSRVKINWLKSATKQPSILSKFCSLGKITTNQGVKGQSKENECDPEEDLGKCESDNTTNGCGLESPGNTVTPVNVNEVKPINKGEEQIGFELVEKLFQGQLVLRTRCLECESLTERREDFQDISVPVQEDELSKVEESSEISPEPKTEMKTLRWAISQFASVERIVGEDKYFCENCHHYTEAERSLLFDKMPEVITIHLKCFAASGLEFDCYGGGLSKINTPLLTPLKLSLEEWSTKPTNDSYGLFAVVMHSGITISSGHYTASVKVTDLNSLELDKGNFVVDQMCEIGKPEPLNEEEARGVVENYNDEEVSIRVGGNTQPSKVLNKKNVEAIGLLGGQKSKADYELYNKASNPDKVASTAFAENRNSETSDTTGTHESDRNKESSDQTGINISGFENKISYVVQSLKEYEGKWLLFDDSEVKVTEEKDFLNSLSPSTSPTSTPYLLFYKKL
Cytochrome P450 3A4 (Homo sapiens), sequence (P08684 whole entry, looked up): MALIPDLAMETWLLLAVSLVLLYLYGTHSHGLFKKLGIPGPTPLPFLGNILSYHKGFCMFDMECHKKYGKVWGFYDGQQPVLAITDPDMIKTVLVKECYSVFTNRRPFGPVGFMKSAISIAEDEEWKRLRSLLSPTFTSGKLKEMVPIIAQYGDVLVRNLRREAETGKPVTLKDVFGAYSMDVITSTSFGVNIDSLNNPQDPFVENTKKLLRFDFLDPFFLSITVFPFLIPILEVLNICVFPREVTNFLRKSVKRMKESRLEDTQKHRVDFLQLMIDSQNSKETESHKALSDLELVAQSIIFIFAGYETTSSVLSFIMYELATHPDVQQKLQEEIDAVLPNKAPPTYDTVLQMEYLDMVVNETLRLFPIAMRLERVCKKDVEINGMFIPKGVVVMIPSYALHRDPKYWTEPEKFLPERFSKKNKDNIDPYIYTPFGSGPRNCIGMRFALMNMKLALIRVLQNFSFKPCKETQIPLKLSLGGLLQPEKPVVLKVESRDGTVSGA
Dual specificity protein kinase CLK4 (Homo sapiens), sequence (Q9HAZ1 whole entry, looked up): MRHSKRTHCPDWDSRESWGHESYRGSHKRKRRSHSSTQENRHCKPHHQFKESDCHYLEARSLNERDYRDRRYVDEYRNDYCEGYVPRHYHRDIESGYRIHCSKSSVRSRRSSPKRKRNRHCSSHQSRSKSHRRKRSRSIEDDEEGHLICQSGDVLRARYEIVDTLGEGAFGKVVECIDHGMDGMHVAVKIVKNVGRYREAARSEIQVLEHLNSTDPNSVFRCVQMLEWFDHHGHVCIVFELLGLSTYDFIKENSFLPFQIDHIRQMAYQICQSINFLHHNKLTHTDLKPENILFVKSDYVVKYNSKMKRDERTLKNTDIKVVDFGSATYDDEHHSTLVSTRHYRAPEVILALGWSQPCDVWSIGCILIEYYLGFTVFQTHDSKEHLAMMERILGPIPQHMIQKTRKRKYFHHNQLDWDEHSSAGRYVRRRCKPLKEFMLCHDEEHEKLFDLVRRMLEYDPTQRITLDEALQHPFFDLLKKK
Rap guanine nucleotide exchange factor 3 (Homo sapiens), sequence (O95398 whole entry, looked up): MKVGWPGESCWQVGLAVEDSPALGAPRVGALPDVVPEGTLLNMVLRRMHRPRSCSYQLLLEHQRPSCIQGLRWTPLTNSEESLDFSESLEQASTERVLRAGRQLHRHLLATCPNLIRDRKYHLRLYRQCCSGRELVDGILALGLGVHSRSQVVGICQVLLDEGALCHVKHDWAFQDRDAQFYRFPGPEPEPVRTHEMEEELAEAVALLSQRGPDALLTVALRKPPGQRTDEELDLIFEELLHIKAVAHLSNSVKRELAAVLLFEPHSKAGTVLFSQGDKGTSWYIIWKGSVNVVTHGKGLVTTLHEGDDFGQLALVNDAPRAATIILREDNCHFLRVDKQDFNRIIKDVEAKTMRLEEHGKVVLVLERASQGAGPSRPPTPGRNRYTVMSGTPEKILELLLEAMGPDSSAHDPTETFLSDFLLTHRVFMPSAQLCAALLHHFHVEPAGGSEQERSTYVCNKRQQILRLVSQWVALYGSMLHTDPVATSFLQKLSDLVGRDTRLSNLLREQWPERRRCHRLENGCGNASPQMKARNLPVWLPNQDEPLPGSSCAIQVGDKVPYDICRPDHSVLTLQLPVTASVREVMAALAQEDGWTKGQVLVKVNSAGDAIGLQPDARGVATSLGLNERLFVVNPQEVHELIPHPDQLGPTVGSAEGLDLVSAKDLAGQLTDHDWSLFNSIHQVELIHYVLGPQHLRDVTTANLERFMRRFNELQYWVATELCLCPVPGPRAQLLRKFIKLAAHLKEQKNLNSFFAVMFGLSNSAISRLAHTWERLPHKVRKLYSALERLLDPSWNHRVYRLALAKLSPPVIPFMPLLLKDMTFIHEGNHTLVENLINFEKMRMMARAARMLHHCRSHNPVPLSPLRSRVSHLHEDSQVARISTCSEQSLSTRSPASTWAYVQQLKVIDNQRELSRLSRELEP
Glucocorticoid receptor (Homo sapiens), sequence (P04150 whole entry, looked up): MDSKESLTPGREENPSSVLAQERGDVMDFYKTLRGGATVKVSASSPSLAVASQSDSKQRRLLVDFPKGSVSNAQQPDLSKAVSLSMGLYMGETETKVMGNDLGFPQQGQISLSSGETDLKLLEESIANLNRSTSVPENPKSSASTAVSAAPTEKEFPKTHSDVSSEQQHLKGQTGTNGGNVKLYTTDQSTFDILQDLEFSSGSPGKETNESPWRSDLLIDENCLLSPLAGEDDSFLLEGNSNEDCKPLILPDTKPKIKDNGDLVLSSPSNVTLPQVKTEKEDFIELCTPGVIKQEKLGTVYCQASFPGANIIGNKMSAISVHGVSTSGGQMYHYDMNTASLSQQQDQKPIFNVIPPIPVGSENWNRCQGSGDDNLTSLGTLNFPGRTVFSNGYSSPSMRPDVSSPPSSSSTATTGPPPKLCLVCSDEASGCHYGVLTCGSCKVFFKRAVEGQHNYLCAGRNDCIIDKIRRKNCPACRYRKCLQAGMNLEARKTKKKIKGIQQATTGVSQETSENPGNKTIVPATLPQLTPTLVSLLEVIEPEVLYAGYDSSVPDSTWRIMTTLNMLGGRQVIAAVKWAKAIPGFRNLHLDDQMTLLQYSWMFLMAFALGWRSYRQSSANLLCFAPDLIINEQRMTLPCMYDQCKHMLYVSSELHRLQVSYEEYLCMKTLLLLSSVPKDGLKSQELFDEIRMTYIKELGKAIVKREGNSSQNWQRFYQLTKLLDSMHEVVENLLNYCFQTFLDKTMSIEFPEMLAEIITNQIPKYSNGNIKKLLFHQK

As for `CN(C)c1ncc2nc(-c3cccs3)c(=O)n(CCC#N)c2n1`, the Potency in test [1] was > 11.4 µM (inactive); in [5], > 9.22 µM (inactive); in test [6] it was > 46 µM (inactive). Also, the activity change, negative = inhibition in test [2] was 0.25% (inactive); in [3] it was -7.03% (inactive); in test [9] it was 5.59% (inactive). The activity, negative = inhibition in test [4] was 4.64% (inactive). Further, the compound was classed as inactive in test [7]. Moreover, the Potency result in test [8], in test [10], in test [11], in test [12], in test [13] and in test [14] was “inactive” throughout. Further, the Potency entry in test [15] is “inactive”. Also, the max response in test [9] (setting [20]) was 20.3%; in test [9] (setting [21]), 26.4%.

As for `CC1=CC2C(=O)c3cccc(O)c3C(=O)C2C(O)=C1` (configuration not stated), the Potency result in test [13] was “inactive”.

For the compound `FC(F)(F)c1ccccc1-c1nc(N2CCOCC2)c2ccccc2n1`, the Potency in test [1] was > 11.4 µM (inactive); in [5], > 46 µM (inactive); in [6], > 46 µM (inactive); in [10], 25.1 µM (active); in test [12], 31.6 µM (active). Besides, the activity change, negative = inhibition is -3.63% (inactive) in test [3] and 6.74% (inactive) in test [9]. In addition, the activity, negative = inhibition in test [4] is 2.43% (inactive). Further, the compound was classed as inactive in test [7] and in [17]. For the same compound, the Potency result in [16], in test [13] and in [14] was “inactive” throughout. Also, the max response is 22.9% in test [9] (setting [20]) and 28.1% in test [9] (setting [21]).

In the case of `O=C(c1cnccn1)N1CCC[C@@]2(CCN(C(c3ccccc3)c3ccccc3)C2)C1`, the Potency in test [1] was > 11.4 µM (inactive); in test [18], 15.8 µM (active); in [6], > 46 µM (inactive). For the same compound, the activity change, negative = inhibition was 11.2% (inactive) in test [3] and -1.1% (inactive) in [9]. The activity, negative = inhibition in [4] was 16.5% (inactive). Further, the compound was called inactive in [7] and in test [17]. Moreover, the Potency entry in test [8], in [16], in test [13] and in [14] was “inactive” in each case. Besides, the results for the max response in test [9] (setting [20]) and in [9] (setting [21]) were 3.2% and 5.21%, respectively.

Consider `O=c1cnc2cnc(Oc3cccc(Cl)c3)nc2n1Cc1ccc(F)cc1`, for which the Potency in test [1] was > 11.4 µM (inactive); in test [18], 15.8 µM (active); in test [5], > 9.22 µM (inactive); in [6] it was > 46 µM (inactive). Moreover, the activity change, negative = inhibition in test [2] was -16% (inactive); in test [3], -9.66% (inactive); in [9], 3.63% (inactive). Besides, the activity, negative = inhibition in test [4] was -7.55% (inactive). Also, the call in [7] and in test [17] was inactive. The Potency entry in [8], in [16], in test [13] and in test [14] was “inactive” each time. In addition, the figures for the max response in test [9] (setting [20]) and in [9] (setting [21]) were 17.8% and 21.6%, respectively.

Turning to `COC(=O)N1c2ccccc2C23[C@@H]4CN5CCC[C@]6(CCC12C(O)(C6)C4=O)[C@H]53`, the Potency entry in test [13] was “inactive”.

Regarding `CC(C)(O)[C@@H]1CCC[N+]2(C)CCCC[C@H]12` (some centres not stated), in test [13], the Potency entry is “inactive”.

In the case of `Cc1nc2cnc(Oc3ccccc3)nc2n(C)c1=O`, the Potency in test [1] is > 11.4 µM (inactive); in [18], 12.6 µM (active); in [5], > 9.22 µM (inactive); in test [6] it was > 46 µM (inactive). For the same compound, the figures for the activity change, negative = inhibition in test [2], in [3] and in test [9] were -8.04% (inactive), -5.98% (inactive) and 6.1% (inactive), respectively. In addition, in [4], the activity, negative = inhibition was -10.2% (inactive). For the same compound, in test [7], the compound was called inactive. Further, the Potency entry in [8], in [10], in test [11], in [19], in test [12] and in test [13] was “inactive” throughout. For the same compound, the results for the max response in [9] (setting [20]) and in test [9] (setting [21]) were 14.9% and 19.9%, respectively.
